# Test results from the supplement of paper PMC3334620.
# Over roughly 33,000 sequences, “E-score (-0.5 to 0.5)” has its median near -0.036; the highest 2% begin near 0.37. The entries come from a sample that favours the highest values as a whole.
# Biological target: T1, Yer064c (UniProt P40041)
# T1 sequence: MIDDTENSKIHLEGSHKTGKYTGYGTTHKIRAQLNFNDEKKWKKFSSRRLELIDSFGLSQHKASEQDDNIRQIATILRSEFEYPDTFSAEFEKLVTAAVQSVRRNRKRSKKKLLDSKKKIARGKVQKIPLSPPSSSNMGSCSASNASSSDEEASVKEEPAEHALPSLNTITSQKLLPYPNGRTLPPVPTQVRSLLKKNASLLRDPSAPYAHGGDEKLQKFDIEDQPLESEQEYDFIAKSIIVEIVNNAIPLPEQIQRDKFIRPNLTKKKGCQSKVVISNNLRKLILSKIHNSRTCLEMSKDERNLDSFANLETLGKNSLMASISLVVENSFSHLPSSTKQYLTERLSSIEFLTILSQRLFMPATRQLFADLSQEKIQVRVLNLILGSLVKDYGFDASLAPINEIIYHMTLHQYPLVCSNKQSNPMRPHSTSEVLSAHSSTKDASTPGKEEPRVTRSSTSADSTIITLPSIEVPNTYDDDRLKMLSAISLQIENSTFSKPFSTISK
# Assay: PBM E-score (8-mer binding enrichment) (E-score (-0.5 to 0.5)); higher = stronger / more preferred TF binding
# Conditions: protein concentration: 200 nM; construct: GST-full length
# Description: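 Universal 'all 10-mer' protein binding microarrays (Agilent AMADID 015681) probed with GST-tagged S. cerevisiae TFs (full-length or DBD) made by in vitro transcription/translation (PURExpress), about 100-200 nM. Bound TF was detected with fluorescent anti-GST. Each ungapped 8-mer (which stands for itself and its reverse complement) is scored by the PBM enrichment score (E-score), a modified Wilcoxon-Mann-Whitney statistic from -0.5 to +0.5, computed with the Universal PBM Analysis Suite. Scale: above 0.35 generally sequence-specific binding.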
row,Sequence,PBM E-score
1,CACTTTGA,0.184
2,AACTACCC,-0.158
3,GGTCGTAA,-0.0401
4,ACGCCGCT,-0.119
5,AATCATAG,0.433
6,ACACAGTC,0.285
7,GCGACTGA,0.31
8,GCGACTAC,0.391
9,CGAGACAC,0.13
10,CGGCCCGA,-0.157
11,ATCGAGTA,0.138
12,CGATGTGA,0.103
13,TACTACTA,0.0844
14,AACTATTA,-0.00806
15,CTCGATGC,-0.0842
16,ATATAGTG,0.0402
17,CCCTTGAA,-0.0587
18,AAGCAGCA,-0.264
19,CTAAACTA,0.0923
20,AATCAGTA,0.234
21,AACTCCAA,0.0471
22,CAGATTCA,0.157
23,GAGATGAC,0.367
24,AAATCACG,0.264
25,GACTCTCC,0.411

row,Sequence,PBM E-score
1,CATAGTAA,0.212
2,GTGTTCAA,0.0916
3,AGTCAGTA,0.42
4,CCGCCTGC,0.00718
5,AATGAGTC,0.485
6,ATTGACAC,0.0304
7,AACTGACC,-0.163
8,ACGGTACG,0.0345
9,CAATCATG,0.369
10,TGATTGAA,0.333
11,GCTCATCA,0.184
12,CTTGACTA,0.435
13,CTCTTGCA,0.00318
14,GTCTGTCA,-0.107
15,CTCACAAA,0.232
16,TACGACGA,0.071
17,CCAGAATC,0.0913
18,AATGAATG,-0.0293
19,CAGTCAGC,0.406
20,ACCATACT,0.0817
21,AATACCAA,-0.0127
22,TTGGCCAA,-0.142
23,TCTCATAA,0.209
24,AAGAGTTG,0.0206
25,TAAGACTA,0.423

row,Sequence,PBM E-score
1,GCGCCATA,-0.26
2,CACTCTTA,-0.016
3,AGTAGCTG,0.0121
4,GTTGACTA,0.457
5,AGCGTTAG,-0.0809
6,CCGGTGAG,0.0747
7,AATTCGGT,0.107
8,TAATATTA,0.207
9,GCGACTTA,0.266
10,TACGTCAA,-0.153
11,AAGGGGCC,-0.145
12,CTGTGGAA,0.0224
13,AGGGACTA,0.222
14,CACTAAGA,0.119
15,GGTCGCTA,-0.197
16,TCGTTCCA,-0.108
17,TCCACAAA,0.0257
18,AAATGAGT,0.427
19,ATCACAGG,0.166
20,AAATCATT,0.359
21,ACAGGGAG,-0.0887
22,ACACCAGG,-0.148
23,AGAAGTCG,0.207
24,AAAGTCAG,0.323
25,ACACATTG,0.0326

row,Sequence,PBM E-score
1,ACAATCAT,0.385
2,TTAATCAA,0.371
3,CACTTGCG,-0.0335
4,ATTGACTA,0.428
5,ACTGATTC,0.319
6,GCACCCCC,-0.268
7,CGTCAGAG,-0.136
8,CAAGAGTC,0.434
9,TTAGTCAA,0.464
10,CATTCAAC,0.0337
11,CAAGCCAG,-0.139
12,AAGCGGGA,-0.239
13,AATCACTG,0.375
14,CATAATCC,-0.0164
15,GAATCACC,0.456
16,TCGACTAA,0.373
17,TATCATGA,0.256
18,GCGAGCCC,-0.21
19,TCGACGAA,-0.00207
20,ATTAGTGA,0.219
21,AGTCATAC,0.486
22,CGCTCTAG,-0.196
23,GCTCGCAC,-0.24
24,AGGGATAA,0.093
25,ATTCATTA,0.21

row,Sequence,PBM E-score
1,AGGGAAGA,-0.0141
2,AATCATTC,0.417
3,CATCAGCA,-0.143
4,AAGTGATG,0.0804
5,GAAGTCAC,0.433
6,CGAAATCA,0.309
7,AGGTGACT,0.484
8,ATGAGCCA,0.396
9,GGACTAAA,0.331
10,GCGTGAAA,-0.106
11,AGCGCATC,-0.0879
12,TCAAAAAA,0.16
13,AACTGAAC,-0.119
14,AAACACCT,0.129
15,CCAGAGTC,0.38
16,CGATGAAA,0.0671
17,TATAGTCA,0.467
18,AAGATTCG,0.205
19,TAGAGTAA,0.0416
20,GGTAGTAA,0.0578
21,AGAGAGTA,0.121
22,AAGTCAAG,0.283
23,GAGAACGA,-0.0613
24,CGTCATGA,0.253
25,CACACCCA,0.0764

row,Sequence,PBM E-score
1,AGGACTTG,0.0575
2,ATCCCACG,0.07
3,ACAAGGGA,-0.248
4,CAGTAGCC,-0.116
5,CGGTAGTC,0.409
6,AAATGATC,0.121
7,AACTACAC,0.0443
8,CAGACGAG,-0.0357
9,TCGTAGCA,0.128
10,GGCCTACA,-0.0963
11,AGTCGTAT,0.379
12,AGTCACTG,0.457
13,CATCTCGC,0.0122
14,CCTTAGTA,-0.0218
15,AAGTCCCT,-0.127
16,ACTCACGA,0.388
17,ACCCTAGA,-0.0589
18,AATAGTCA,0.478
19,CTTTGTAA,0.173
20,GAGCACTC,-0.182
21,CAGTCGCA,0.15
22,AAACGGTA,0.0163
23,ACTCAAAT,0.294
24,GGCCGTCA,-0.262
25,GAGAGTCC,0.256

row,Sequence,PBM E-score
1,CCGACAGC,-0.394
2,GTCGGCGA,0.141
3,AACTCTGC,0.0728
4,GCTAATCC,-0.145
5,GGCCTGAC,0.109
6,CTGATTGC,0.274
7,CTCGCGCA,-0.0489
8,AGTCAACG,0.443
9,TAGGACTA,0.357
10,AGCCATTG,0.247
11,ACCCTATG,0.155
12,CCCAGCTA,-0.0347
13,TCTAATCA,0.386
14,AGTCGTTG,0.326
15,AGTGACAA,0.0598
16,CAAACAGA,0.0255
17,CATGAGCC,0.247
18,ACTTAGTG,0.198
19,AAGGAGTA,0.0121
20,ATTCATTC,0.122
21,AGGATAGG,-0.0969
22,GTTAATAA,0.117
23,AACTCCCC,0.0421
24,TGGGCCCA,-0.123
25,AGTTAGTA,0.196

row,Sequence,PBM E-score
1,CTACAGAC,-0.184
2,CCTTTATC,-0.243
3,GAAGACTC,0.446
4,AACTATCC,-0.235
5,CATGTTCC,-0.138
6,AATGATTC,0.464
7,ATCGAGTG,0.139
8,ACGACTAG,0.359
9,ATGCTTTG,-0.00054
10,CGTGATGA,0.104
11,GGAATCAC,0.418
12,ATTAGTCG,0.41
13,AGTCTTGG,0.315
14,GTCGTCAC,0.142
15,CCTCATAC,-0.153
16,CCGGCTTA,-0.221
17,TGACTAAA,0.484
18,AGGACTAA,0.405
19,CCTCACTC,-0.077
20,ATGCAAGA,0.139
21,AATAATCG,0.104
22,CCATTACG,-0.038
23,CCCTCCCA,-0.298
24,TATAATGA,0.256
25,GTTGTCGA,-0.158

row,Sequence,PBM E-score
1,GCGATTGA,0.145
2,AACTCTCC,-0.159
3,ATTGATCC,0.0238
4,CGGATTCA,0.194
5,AATTGTCA,0.0267
6,GAACAAGC,-0.357
7,ACAACTCT,0.175
8,AGACGAAT,0.00164
9,GGTCAGGA,-0.138
10,CCGTCCTC,-0.281
11,GACGACTC,0.442
12,ATACTCTC,0.00838
13,ATAGTCAA,0.402
14,AGCAAATA,-0.157
15,GATTTACC,0.00206
16,ACGCATAT,-0.225
17,CACCGTTA,0.0864
18,AGTCAGAG,0.428
19,AGCGCTGG,0.0943
20,GGACTCCC,0.214
21,AATCCTCG,-0.0311
22,AGCAGTCA,0.412
23,CACGTGTA,-0.0349
